Test results from article PMC4336329 (PLoS ONE, 2015).
Among all 310,000 compounds or so, about 14,000 (4.5%) showed an effect of 50% or more. The effect is printed as a negative number. This is one part of a sample in which strong results are shown more often than they occur.

Target: human ether-à-go-go-related gene (hERG) potassium channel (human, UniProt Q12809)
Experiment: primary screen, population patch clamp on CHO cells stably expressing hERG; higher = less effect of the substance
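Also: peak tail current of the secondary pulse compared with the same well before compound.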

Sequence of human ether-à-go-go-related gene (hERG) potassium channel (Q12809 whole entry, looked up): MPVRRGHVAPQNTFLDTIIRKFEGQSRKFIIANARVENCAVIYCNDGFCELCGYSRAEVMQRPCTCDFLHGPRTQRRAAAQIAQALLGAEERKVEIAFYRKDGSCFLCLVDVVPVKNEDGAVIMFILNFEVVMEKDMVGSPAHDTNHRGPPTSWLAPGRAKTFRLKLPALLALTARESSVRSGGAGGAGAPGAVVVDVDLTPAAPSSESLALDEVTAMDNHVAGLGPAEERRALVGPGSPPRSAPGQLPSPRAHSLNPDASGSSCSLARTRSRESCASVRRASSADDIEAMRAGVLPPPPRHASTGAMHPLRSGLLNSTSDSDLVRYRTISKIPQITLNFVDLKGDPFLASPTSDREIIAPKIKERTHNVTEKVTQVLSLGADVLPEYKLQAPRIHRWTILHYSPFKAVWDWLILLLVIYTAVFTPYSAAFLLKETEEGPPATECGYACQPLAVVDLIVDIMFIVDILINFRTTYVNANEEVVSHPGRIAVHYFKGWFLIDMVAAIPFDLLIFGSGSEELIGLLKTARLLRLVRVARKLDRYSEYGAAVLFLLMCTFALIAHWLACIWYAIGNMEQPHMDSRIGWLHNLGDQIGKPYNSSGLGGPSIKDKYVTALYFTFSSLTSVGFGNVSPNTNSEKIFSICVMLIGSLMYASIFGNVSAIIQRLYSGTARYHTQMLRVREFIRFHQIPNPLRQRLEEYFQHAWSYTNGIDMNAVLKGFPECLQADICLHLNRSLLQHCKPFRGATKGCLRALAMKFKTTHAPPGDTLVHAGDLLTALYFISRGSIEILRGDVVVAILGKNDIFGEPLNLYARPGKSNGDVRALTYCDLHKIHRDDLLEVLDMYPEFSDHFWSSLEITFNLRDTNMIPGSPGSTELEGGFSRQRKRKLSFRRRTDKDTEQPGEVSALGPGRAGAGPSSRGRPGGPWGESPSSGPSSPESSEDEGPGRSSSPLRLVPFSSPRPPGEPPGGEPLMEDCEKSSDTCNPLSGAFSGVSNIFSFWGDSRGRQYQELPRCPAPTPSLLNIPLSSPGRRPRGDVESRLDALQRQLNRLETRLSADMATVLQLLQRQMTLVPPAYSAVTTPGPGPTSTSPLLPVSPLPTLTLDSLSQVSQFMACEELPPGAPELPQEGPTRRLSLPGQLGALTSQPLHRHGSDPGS

Row | SMILES | hERG current change (%, negative = inhibition) at 10uM
1 | O=C1Cc2cc(NS(=O)(=O)c3cc(F)ccc3F)cc3c2N1CCC3 | -2.87%
2 | Cc1ccc(NC(=O)NCC2CCN(Cc3cccc(Cl)c3)CC2)c(Cl)c1 | -59.8%
3 | CC(=O)n1cc([C@H]2C=C(C(=O)N3CCN(Cc4ccc5c(c4)OCO5)CC3)O[C@@H](OCc3ccc(CO)cc3)C2)c2ccccc21 | 3.43%
4 | COc1ccc2c(c1)C(C)=CC(C)(C)N2C(=O)Nc1ccccc1 | -14.9%
5 | Cc1ccc(NC(=O)C2(c3ccccc3)CCOCC2)cc1 | 9.1%
6 | Cn1c(SCCOc2ccc(F)cc2)nnc1-c1ccncc1 | -44.4%
7 | O=C(CC1C(=O)NCCN1CC1CCCCC1)NCCc1ccc(F)cc1 (stereo not drawn) | -51.6%
8 | Cc1ccccc1NC(=O)CSc1nc2ccccc2c(=O)n1C | 1.39%
9 | Cc1ccc2nc(N3CCN(CCO)CC3)nc(-c3ccccc3)c2c1 | -54.4%
10 | Cc1ccccc1-c1cc(C(=O)NCC2CC2)n(CC2CC(c3cccnc3)=NO2)n1 (stereo not drawn) | -20%
11 | COc1ccccc1N1CCN(C(=O)COc2ccc(Cl)cc2)CC1 | -68.5%
12 | O=C(NCCS(=O)(=O)c1ccc(Br)cc1)c1ccc(Cl)cc1 | -2.62%
13 | CCN1C(=NCCOC)N[C@@H](c2cccc(F)c2)C(C(=O)OC)=C1C | -14.3%
14 | CN1CCN(CCc2nc3cc(NC(=O)COc4ccccc4)ccc3n2C)CC1 | -32.6%
15 | CCN1C(=O)/C(=C2/C=Cc3cc(C)ccc3N2CC)N(C)C1=S | -54.8%
16 | Cc1cc(NN)nc(NS(=O)(=O)c2ccccc2)n1 | 25.7%
17 | CCOc1ccc(C(=O)N2CCCCCC2)cc1 | 2.03%
18 | NS(=O)(=O)c1ccc(NC(=O)CSc2nnc(C3CC3)n2C2CC2)cc1 | 22%
19 | O=C1NCC(COc2cccc3ccccc23)O1 (stereo not drawn) | 13.3%
20 | O=C(Nc1ccc(Cl)cc1)c1ccc2c(=O)n3c(nc2c1)CCCCC3 | -32.5%
21 | CCCC1C(=O)Nc2ccccc2N1C(=O)c1cccc(C)c1 (stereo not drawn) | 2.13%
22 | O=C(c1ccccc1Cc1ccccc1)N1CCN(S(=O)(=O)c2ccccc2)CC1 | -6.88%
23 | C[C@H]1CN=C(Nc2ccccc2)N1CC1CCCCC1 | 0.474%
24 | O=C(Nc1ccccc1)c1ccc(Nc2c([N+](=O)[O-])cc([N+](=O)[O-])c3ccccc23)cc1 | 6.49%

Row | SMILES | hERG current change (%, negative = inhibition) at 10uM
25 | O=C(CCN1CCN(C(=O)c2ccccc2)CC1)c1ccc(Br)cc1 | -29.5%
26 | Cn1c(=O)n(CC(=O)N2CCN(c3nnc(-c4ccccc4)c4ccccc34)CC2)c2ccccc21 | -56%
27 | Cc1cc(NC(=O)CSc2ccc3c(c2)OCCO3)no1 | -8.22%
28 | CCOP(=O)(OCC)C(O)c1ccc(OC)c(OC)c1 (stereo not drawn) | 15.6%
29 | O=C(COc1ccccc1)Nc1ccc(N2CCN(C(=O)c3ccco3)CC2)cc1 | -53%
30 | Cc1ccc(NCc2nnc(SCC(N)=O)n2CC2CCCO2)c(C)c1 (stereo not drawn) | 8.71%
31 | CCC(C)(C)n1nnnc1C(c1ccccc1F)N1CCN(C(=O)c2ccco2)CC1 (stereo not drawn) | -13.9%
32 | CC(OC(=O)c1cccs1)C(=O)NCc1ccc2c(c1)OCO2 (stereo not drawn) | 15.4%
33 | N#CCCN(C(=O)Nc1ccc(Cl)c(Cl)c1)c1ccccc1 | -0.506%
34 | CN1CCN(C(=O)c2ccc(CSc3nc4ccncc4n3Cc3ccc(F)cc3)cc2)CC1 | 0.727%
35 | CCOC(=O)CSc1nc2c(c(=O)[nH]c(=O)n2C)n1C/C=C(/C)Cl | -43.7%
36 | NC(=O)c1cc([N+](=O)[O-])ccc1NCc1ccc(N)cc1 | 10.5%
37 | CCCCN(CC)C(=O)Cn1cnc2ccc(S(=O)(=O)N3CCC(C)CC3)cc2c1=O | -57%
38 | COc1ccc(CCNC(=O)C2CCN(Cc3nc(-c4ccccc4F)oc3C)CC2)cc1OC | -45.4%
39 | O=C(CN1CCN(S(=O)(=O)c2ccc(Cl)cc2)CC1)NCc1cccs1 | -59.1%
40 | COc1cc(OC)cc(C(=O)Nc2ccc(S(=O)(=O)Nc3ncccn3)cc2)c1 | 12.8%
41 | Cc1c(Nc2nc3ccccc3nc2NS(=O)(=O)c2ccccc2)c(=O)n(-c2ccccc2)n1C | -67.1%
42 | COc1ccc(NC(=O)NNC(=O)C(C)Oc2ccc3ccccc3c2)cc1OC (stereo not drawn) | -16.2%
43 | C=CCn1c(SC(C)C#N)nc2sc(CC)cc2c1=O (stereo not drawn) | -41.2%
44 | N#CC(c1ccccc1)N1CCOCC1 (stereo not drawn) | 6.63%
45 | Cl.O=C(O)C1=CCNCC1 | 17.6%
46 | Cn1cc(C(=O)c2cccc(Cl)c2Cl)cc1C(=O)O | 10.2%
47 | O=C(CSc1nc2ccccc2c(=O)n1CCC(=O)N1CCCCC1)NCc1ccccc1 | -70.4%
48 | CCOC(=O)c1cccnc1SC(CC)C(=O)NCc1ccco1 (stereo not drawn) | -31.5%
